Test results from ChEMBL document CHEMBL4513141, “CO-ADD screening of NIH (USA) - Clinical Collection” (2021).
Entries with a potency or affinity are not part of this list.

Legend:
Klebsiella pneumoniae = settings: Concentration 20 uM; ASSAY_TEST Inhibition of Bacterial Growth; detection method Absorption (OD600); MEDIA CAMHB; plate type 384well; NBS; CORNING #3640; time 18 hr
Candida albicans = settings: 20 µM
Cryptococcus neoformans = settings: Concentration 20 uM; ASSAY_TEST Inhibition of Fungal Growth; detection method Resazurin; Absorption (OD600-OD570); plate type 384well; NBS; CORNING #3640

| SMILES | Inhibition (Klebsiella pneumoniae) | Inhibition (Candida albicans) | Inhibition (Cryptococcus neoformans) |
| --- | --- | --- | --- |
| Nc1ncnc2c1ncn2[C@@H]1O[C@H](CO)[C@@H](O)[C@@H]1O [VIDARABINE] | 13.1% | 4.29% | 1.72% |
| CC[C@@H]1C(=O)OC[C@@H]1Cc1cncn1C.Cl [PILOCARPINE HYDROCHLORIDE] | 13.79% | 2.29% | -1.97% |
| Cn1ccnc1S [METHIMAZOLE] | 12.71% | 5.56% | 0.77% |
| CCCCC[C@H](O)/C=C/[C@H]1[C@H](O)CC(=O)[C@@H]1CCCCCCC(=O)O [ALPROSTADIL] | 7.2% | 3.09% | 2.52% |
| Cl.c1ccc(CC2=NCCN2)cc1 [TOLAZOLINE HYDROCHLORIDE] | 3.87% | 2.51% | -1.43% |
| COC(=O)C1=C(C)NC(C)=C(C(=O)OCC(C)C)C1c1ccccc1[N+](=O)[O-] (stereo not given) [NISOLDIPINE] | 25.81% | 6.12% | 42.23% |
| COc1cc(C(=O)NS(=O)(=O)c2ccccc2C)ccc1Cc1cn(C)c2ccc(NC(=O)OC3CCCC3)cc12 [ZAFIRLUKAST] | 3.3% | 0.8% | 1.96% |
| CCCc1nc2c(C)cc(-c3nc4ccccc4n3C)cc2n1Cc1ccc(-c2ccccc2C(=O)O)cc1 | 15% | 1.9% | -31% |
| O=C(C1CCCCC1)N1CC(=O)N2CCc3ccccc3C2C1 (stereo not given) [PRAZIQUANTEL] | 12.45% | 5.72% | -0.79% |
| Br.Br.O=C1CC2(CCCC2)CC(=O)N1CCNCC1COc2ccccc2O1 (stereo not given) | 12.27% | 3.99% | -1.27% |
